Measured values as given in PubChem BioAssay AID1159580 (chemical genetic matrix, 2015).
Values joined by “and” are separate entries in the source; they are usually repeats but may differ in a detail not shown here. Equal entries are not always repeated. Out of some 5,500 compounds screened, about 2,000 (36%) were called active. Another 18% or so got no clear call; they are omitted. Rule as the data show it: active = normalized growth mostly below about 0.91 (no sharp cut-off); inconclusive = no clear call, values can overlap the other calls; inactive = mostly above about 0.92. Some of the results follow.

Test: chemical genetic growth profiling, strain panel (AID 1159580);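 also: tested at 20 µM; growth read once vehicle control cultures reached saturation at 30 °C; 1 = growth at the plate median or of vehicle wells; lower values mean less growth of the strain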
Conditions: S. cerevisiae deletion strains, growth OD

Measured: normalized growth

CC1(C)S[C@@H]2[C@H](NC(=O)Cc3ccccc3)C(=O)N2[C@H]1C(=O)O
inactive: locus YAL021C, strain ccr4, hits give low values 1.03 | locus YAL026C, strain drs2, hits give low values 1.04 | locus YAL030W, strain snc1, hits give low values 1.03 | locus YBL061C, strain skt5, hits give low values 1.04 | locus YBR009C, strain hhf1, hits give low values 1.03 | locus YBR021W, strain FUR4, hits give low values 1.01 | locus YBR023C, strain chs3, hits give low values 1.04 | locus YBR171W, strain sec66, hits give low values 1.04 | locus YBR229C, strain ROT2, hits give low values 1 | locus YBR231C, strain swc5, hits give low values 1.02 | locus YBR279W, strain paf1, hits give low values 1.02 | locus YCL011C, strain gbp2, hits give low values 1.04 | locus YCL016C, strain dcc1, hits give low values 1.03 | locus YCL029C, strain bik1, hits give low values 1.02 | locus YCL061C, strain MRC1, hits give low values 1.02 | locus YCL069W, strain vba3, hits give low values 1.04 | locus YCR088W, strain abp1, hits give low values 1.03 | locus YDL005C, strain med2, hits give low values 1.02 | locus YDL035C, strain GPR1, hits give low values 1.01 | locus YDL040C, strain nat1, hits give low values 1.03 | locus YDL074C, strain BRE1, hits give low values 1.01 | locus YDL101C, strain DUN1, hits give low values 1.01 | locus YDL134C, strain PPH21, hits give low values 1 | locus YDL185W, strain tfp1, hits give low values 1 | locus YDL192W, strain arf1, hits give low values 1.02 | locus YDR001C, strain nth1, hits give low values 1.01 | locus YDR069C, strain doa4, hits give low values 1 | locus YDR101C, strain arx1, hits give low values 1.02 | locus YDR137W, strain rgp1, hits give low values 1.03 | locus YDR150W, strain NUM1, hits give low values 1 | locus YDR159W, strain sac3, hits give low values 1.02 | locus YDR162C, strain NBP2, hits give low values 1.01 | locus YDR195W, strain ref2 1.01 | locus YDR297W, strain sur2, hits give low values 1.01 | locus YDR318W, strain mcm21, hits give low values 1.02 | locus YDR334W, strain swr1, hits give low values 1.04 | locus YDR335W, strain msn5, hits give low values 1.03 | locus YDR388W, hits give low values 1.02 | locus YDR392W, strain spt3, hits give low values 0.994 | locus YDR502C, strain sam2, hits give low values 1.02 | locus YEL003W, strain gim4, hits give low values 1.03 | locus YEL037C, strain rad23, hits give low values 1.03 | locus YEL061C, strain CIN8 (second series), hits give low values 1.02 | locus YEL061C, strain CIN8, hits give low values 1 | locus YER015W, strain faa2, hits give low values 1.03 | locus YER016W, strain bim1, hits give low values 1.02 | locus YER110C, hits give low values 1.03 | locus YER111C, strain swi4, hits give low values 1.01 | locus YER155C, strain BEM2 (second series), hits give low values 1.03 | locus YER155C, strain BEM2, hits give low values 0.999 | locus YER167W, strain BCK2, hits give low values 1 | locus YFR010W, strain ubp6, hits give low values 1.03 | locus YGL078C, strain dbp3, hits give low values 1.01 | locus YGL086W, strain mad1, hits give low values 1.01 | locus YGL167C, strain pmr1, hits give low values 1.04 | locus YGL173C, strain kem1, hits give low values 1.05 | locus YGL227W, strain vid30, hits give low values 1.05 | locus YGL240W, strain doc1, hits give low values 0.993 | locus YGL248W, strain PDE1, hits give low values 1.01 | locus YGL253W, strain hxk2, hits give low values 1.04 | locus YGR078C, strain PAC10, hits give low values 1.01 | locus YGR135W, strain pre9, hits give low values 1.02 | locus YGR252W, strain gcn5, hits give low values 0.994 | locus YHR013C, strain ard1, hits give low values 1.03 | locus YHR027C, strain rpn1, hits give low values 1.01 | locus YHR030C, strain SLT2, hits give low values 1.01 and 0.977 | locus YHR079C, strain IRE1 (second series), hits give low values 1.03 | locus YHR079C, strain IRE1, hits give low values 0.981 | locus YHR094C, strain hxt1, hits give low values 1.02 | locus YHR129C, strain ARP1, hits give low values 0.999 | locus YHR142W, strain chs7, hits give low values 1.06 | locus YHR200W, strain rpn10, hits give low values 1.02 | locus YIL066C, strain RNR3, hits give low values 1 | locus YIL073C, strain SPO22, hits give low values 1.05 | locus YIL125W, strain kgd1, hits give low values 1.01 | locus YIR030C, strain dcg1, hits give low values 1.02 | locus YJL092W, strain hpr5, hits give low values 1.03 | locus YJL095W, strain BCK1 (second series), hits give low values 1.02 | locus YJL095W, strain BCK1, hits give low values 1 and 0.971 | locus YJL115W, strain asf1, hits give low values 1.03 | locus YJL129C, strain trk1, hits give low values 1.05 | locus YJL134W, strain LCB3, hits give low values 1.01 | locus YJL154C, strain vps35, hits give low values 1.03 | locus YJL164C, strain tpk1, hits give low values 1.04 | locus YJL166W, strain qcr8, hits give low values 1.01 | locus YJL168C, strain set2, hits give low values 1.02 | locus YJL187C, strain SWE1 (second series), hits give low values 1 | locus YJR043C, strain POL32, hits give low values 1
